Screen size: about 5,500 compounds; about 2,000 (36%) were called active. Roughly 18% stayed inconclusive and do not appear here. Rule as the data show it: active = normalized growth mostly below about 0.91 (no sharp cut-off); inconclusive = no clear call, values can overlap the other calls; inactive = mostly above about 0.92. Some of the results follow.
Assay: chemical genetic growth profiling, strain panel (AID 1159580);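 also: tested at 20 µM; growth read once vehicle control cultures reached saturation at 30 °C; 1 = growth at the plate median or of vehicle wells; lower values mean less growth of the strain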
Conditions: S. cerevisiae deletion strains, growth OD

Measured: normalized growth

COc1ccc(-c2cc(=O)c3c(O)cc(O[C@H]4O[C@H](CO[C@@H]5O[C@@H](C)[C@H](O)[C@@H](O)[C@H]5O)[C@@H](O)[C@H](O)[C@H]4O)cc3o2)cc1
inactive: locus YAL013W, strain DEP1, hits give low values 1.01 | locus YAL021C, strain ccr4, hits give low values 1 | locus YAL026C, strain drs2, hits give low values 1.03 | locus YAL030W, strain snc1, hits give low values 1 | locus YBL061C, strain skt5, hits give low values 1 | locus YBR009C, strain hhf1, hits give low values 1 | locus YBR021W, strain FUR4, hits give low values 1 | locus YBR023C, strain chs3, hits give low values 1.01 | locus YBR171W, strain sec66, hits give low values 1.01 | locus YBR229C, strain ROT2, hits give low values 1 | locus YBR231C, strain swc5, hits give low values 1.01 | locus YBR279W, strain paf1, hits give low values 1 | locus YCL011C, strain gbp2, hits give low values 1 | locus YCL016C, strain dcc1, hits give low values 0.989 | locus YCL029C, strain bik1, hits give low values 1.02 | locus YCL061C, strain MRC1, hits give low values 1.01 | locus YCL069W, strain vba3, hits give low values 0.968 | locus YCR088W, strain abp1, hits give low values 1.01 | locus YDL005C, strain med2, hits give low values 1 | locus YDL035C, strain GPR1, hits give low values 1 | locus YDL040C, strain nat1, hits give low values 1.01 | locus YDL074C, strain BRE1, hits give low values 1.03 | locus YDL101C, strain DUN1, hits give low values 1.03 | locus YDL185W, strain tfp1, hits give low values 1.02 | locus YDL192W, strain arf1, hits give low values 1.02 | locus YDR001C, strain nth1, hits give low values 0.998 | locus YDR069C, strain doa4, hits give low values 1.01 | locus YDR101C, strain arx1, hits give low values 1.01 | locus YDR137W, strain rgp1, hits give low values 1.02 | locus YDR159W, strain sac3, hits give low values 1.02 | locus YDR162C, strain NBP2, hits give low values 1.01 | locus YDR195W, strain ref2 1 | locus YDR297W, strain sur2, hits give low values 0.998 | locus YDR318W, strain mcm21, hits give low values 1.01 | locus YDR334W, strain swr1, hits give low values 1 | locus YDR335W, strain msn5, hits give low values 0.992 | locus YDR388W, hits give low values 1.02 | locus YDR392W, strain spt3, hits give low values 1 | locus YDR502C, strain sam2, hits give low values 1.02 | locus YEL003W, strain gim4, hits give low values 1.01 | locus YEL037C, strain rad23, hits give low values 1.01 | locus YEL061C, strain CIN8 (second series), hits give low values 0.995 | locus YEL061C, strain CIN8, hits give low values 1 | locus YER015W, strain faa2, hits give low values 1 | locus YER016W, strain bim1, hits give low values 1 | locus YER110C, hits give low values 1.02 | locus YER111C, strain swi4, hits give low values 1 | locus YER155C, strain BEM2 (second series), hits give low values 1.02 | locus YER155C, strain BEM2, hits give low values 1.01 | locus YER167W, strain BCK2, hits give low values 1.02 | locus YFR010W, strain ubp6, hits give low values 1.01 | locus YGL078C, strain dbp3, hits give low values 1.01 | locus YGL086W, strain mad1, hits give low values 1.03 | locus YGL167C, strain pmr1, hits give low values 0.995 | locus YGL173C, strain kem1, hits give low values 1.02 | locus YGL227W, strain vid30, hits give low values 1.01 | locus YGL240W, strain doc1, hits give low values 1.02 | locus YGL248W, strain PDE1, hits give low values 1.01 | locus YGL253W, strain hxk2, hits give low values 0.986 | locus YGR078C, strain PAC10, hits give low values 1.03 | locus YGR135W, strain pre9, hits give low values 1.01 | locus YGR229C, strain SMI1, hits give low values 1.02 | locus YGR252W, strain gcn5, hits give low values 1.04 | locus YHR013C, strain ard1, hits give low values 1.01 | locus YHR027C, strain rpn1, hits give low values 0.998 | locus YHR030C, strain SLT2, hits give low values 0.992 | locus YHR079C, strain IRE1 (second series), hits give low values 1.01 | locus YHR094C, strain hxt1, hits give low values 1.01 | locus YHR129C, strain ARP1, hits give low values 1.01 | locus YHR142W, strain chs7, hits give low values 0.983 | locus YHR200W, strain rpn10, hits give low values 1.02 | locus YIL066C, strain RNR3, hits give low values 1.01 | locus YIL073C, strain SPO22, hits give low values 1.08 | locus YIL125W, strain kgd1, hits give low values 1.02 | locus YIR030C, strain dcg1, hits give low values 1.02 | locus YJL092W, strain hpr5, hits give low values 0.997 | locus YJL095W, strain BCK1 (second series), hits give low values 1 | locus YJL095W, strain BCK1, hits give low values 1.05 | locus YJL115W, strain asf1, hits give low values 1 | locus YJL129C, strain trk1, hits give low values 1.01 | locus YJL134W, strain LCB3, hits give low values 0.994 | locus YJL154C, strain vps35, hits give low values 0.999 | locus YJL164C, strain tpk1, hits give low values 0.991 | locus YJL166W, strain qcr8, hits give low values 1 | locus YJL168C, strain set2, hits give low values 1.02 | locus YJL187C, strain SWE1 (second series), hits give low values 1.03 | locus YJL187C, strain SWE1, hits give low values 1.01 | locus YJR043C, strain POL32, hits give low values 0.972 | locus YKL009W, strain mrt4, hits give low values 1.04 | locus YKL068W, hits give low values 1.01 | locus YKL085W, strain MDH1 (second series), hits give low values 0.999 | locus YKL085W, strain MDH1, hits give low values 0.999 | locus YKL160W, strain elf1, hits give low values 0.999 | locus YKL190W, strain CNB1, hits give low values 0.994 | locus YKR001C, strain vps1, hits give low values 1.04 | locus YKR026C, strain gcn3, hits give low values 1 | locus YKR091W, strain srl3, hits give low values 1 | locus YLL001W, strain dnm1, hits give low values 0.969 | locus YLL026W, hits give low values 1 | locus YLL041C, strain sdh2, hits give low values 1.01 | locus YLR027C, strain aat2, hits give low values 0.981 | locus YLR039C, strain RIC1, hits give low values 1.06 | locus YLR058C, strain SHM2, hits give low values 1.01 | locus YLR102C, strain apc9, hits give low values 1.02 | locus YLR221C, strain rsa3, hits give low values 1.01 | locus YLR258W, strain gsy2, hits give low values 0.991 | locus YLR262C, strain YPT6 (second series), hits give low values 0.988 | locus YLR262C, strain YPT6, hits give low values 1.1 | locus YLR268W, strain sec22, hits give low values 1.05 | locus YLR320W, strain mms22, hits give low values 1.03 | locus YLR330W, strain CHS5, hits give low values 1 | locus YLR342W, strain FKS1 (second series), hits give low values 1.01 | locus YLR342W, strain FKS1, hits give low values 0.996 | locus YLR357W, strain rsc2, hits give low values 0.996 | locus YLR370C, strain arc18, hits give low values 1 | locus YLR371W, strain rom2, hits give low values 1.02 | locus YLR384C, strain iki3, hits give low values 0.99 | locus YLR418C, strain cdc73, hits give low values 0.994 | locus YML016C, strain PPZ1, hits give low values 1 | locus YML032C, strain rad52, hits give low values 0.998 | locus YML120C, strain ndi1, hits give low values 1 | locus YML124C, strain tub3, hits give low values 1.02 | locus YMR058W, strain fet3, hits give low values 1 | locus YMR078C, strain ctf18, hits give low values 1.02 | locus YMR125W, strain sto1, hits give low values 0.958 | locus YMR129W, hits give low values 0.999 | locus YMR205C, strain PFK2, hits give low values 1 | locus YMR223W, strain ubp8, hits give low values 1.01 | locus YMR231W, strain pep5, hits give low values 1 | locus YMR307W, strain GAS1, hits give low values 1.03 | locus YNL067W, strain RPL9B, hits give low values 1.04 | locus YNL071W, strain lat1, hits give low values 1.01 | locus YNL128W, strain TEP1, hits give low values 1.02 | locus YNL209W, strain ssb2, hits give low values 0.991 | locus YNL233W, strain BNI4, hits give low values 1.04 | locus YNL248C, strain rpa49, hits give low values 1.02 | locus YNL250W, strain rad50, hits give low values 1.02 | locus YNL271C, strain bni1, hits give low values 1.02 | locus YNL298W, strain CLA4, hits give low values 1.02 | locus YNL307C, strain MCK1, hits give low values 1.02 | locus YNL322C, strain KRE1 (second series), hits give low values 1 | locus YNL322C, strain KRE1, hits give low values 1 | locus YNR049C, strain mso1, hits give low values 0.991 | locus YNR052C, strain pop2, hits give low values 1.02 | locus YOL006C, strain TOP1, hits give low values 1.15 | locus YOL012C, strain htz1 1.14 | locus YOL147C, strain pex11, hits give low values 1.01 | locus YOR001W, strain rrp6, hits give low values 1.02 | locus YOR061W, strain CKA2, hits give low values 1 | locus YOR069W, strain VPS5, hits give low values 1.01 | locus YOR070C, strain gyp1, hits give low values 1.02 | locus YOR080W, strain dia2, hits give low values 0.998 | locus YOR083W, strain WHI5, hits give low values 1.01 | locus YOR106W, strain vam3, hits give low values 0.988 | locus YOR136W, strain idh2, hits give low values 1.03 | locus YOR144C, strain elg1, hits give low values 1.01 | locus YOR184W, strain ser1, hits give low values 1.01 | locus YOR265W, strain rbl2, hits give low values 0.998 | locus YOR270C, strain vph1, hits give low values 1.02 | locus YOR290C, strain snf2, hits give low values 0.985 | locus YOR316C, strain cot1, hits give low values 1.01 | locus YPL051W, strain arl3, hits give low values 1.01 | locus YPL078C, strain atp4, hits give low values 1.02 | locus YPL106C, strain sse1, hits give low values 1.01 | locus YPL240C, strain hsp82, hits give low values 0.995 | locus YPL241C, strain CIN2, hits give low values 0.993 | locus YPR119W, strain clb2, hits give low values 1.02 | locus YPR141C, strain kar3, hits give low values 1.01 | locus YPR163C, strain tif3, hits give low values 1.02 | locus YPR167C, strain met16, hits give low values 1.01 | strain wtn01, hits give low values 1.04

Reference: PubChem BioAssay AID1159580 (chemical genetic matrix, 2015)
